Hits are enriched below; roughly 3.5% of the tested compounds scored in any of these assays.
FBW7 act = human FBW7 E3 ligase activation, primary screen | Q969H0 | AlphaScreen FBW7–phospho-cyclin E peptide binding, activator screen | normalized activity (activation), % at 26.1 µM | 650,000 tested, 0.13% active; in the data active = normalized activity above about 1.9%;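 note: purified mutant Fbw7 with reduced substrate affinity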
TEAD-YAP block = TEAD-YAP interaction inhibition; HEK-TIYL cells, TEAD-Gal4/YAP UAS-luciferase luminescence; inhibition, % at 9.12 µM; 640,000 tested, 1.4% active; AID 1259422; in the data active = inhibition above about 32%;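 note: 0% = median of test compound wells and 100% = reference inhibitor wells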
GPR151 activ = activators of human GPR151; activation, % at 11.2 µM; PathHunter beta-arrestin GPR151 cells, luminescence; 650,000 tested, 1% active; Q8TDV0; in the data active = activation above about 4.9%;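 note: 0% = median of compound wells and 100% = cells with positive control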
MITF primary = blocks human microphthalmia-associated transcription factor; AlphaScreen MITF homodimerization, bead proximity signal; inhibition, % at 2.6 µM; 650,000 tested, 0.91% active; AID 1259374; in the data active = inhibition above about 50%;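 note: 0% = vehicle wells with protein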
* = called active by the depositor.

For c1ccc2c(c1)CC(c1nc3ccc(-c4ccncc4)cc3[nH]1)CCO2 (centres undefined) the results were FBW7 act 0, TEAD-YAP block 41*, GPR151 activ 0 and MITF primary -12.
Screening CCc1cccc(C)c1NC(=O)CS(=O)(=O)Cc1nc(-c2cccc(OC)c2)oc1C returned FBW7 act 0, TEAD-YAP block 0, GPR151 activ 0 and MITF primary -17.
`Cc1cnc(Nc2ccccn2)nc1NCc1cccc(C(F)(F)F)c1` gave FBW7 act 0, TEAD-YAP block 47*, GPR151 activ 4 and MITF primary 3.
Screening CCOC(=O)c1ccc(Oc2nc(NC)nc(OC)n2)cc1 returned FBW7 act 1.9*, TEAD-YAP block 0, GPR151 activ -1 and MITF primary 14.
`CNS(=O)(=O)c1cccc(C(=O)OCC(=O)Nc2ccc(C(F)(F)F)cc2)c1` gave FBW7 act 0, TEAD-YAP block 6, GPR151 activ 0 and MITF primary 15.
Screening Cc1ccc(-c2cncc(-c3cc(N4CCCCC4)nc(C)n3)c2)cc1 returned FBW7 act 0, TEAD-YAP block 2, GPR151 activ 2 and MITF primary -1.
For CC(C)n1nc(C(=O)NN)c2ccccc2c1=O the results were FBW7 act 0, TEAD-YAP block 51*, GPR151 activ 0 and MITF primary -7.
`Cc1cccc(NC(=O)CC(C)(C)C)c1C` gave FBW7 act 0, TEAD-YAP block -4, GPR151 activ 0 and MITF primary 2.
Screening Cc1ccc(NC(=O)C(NS(=O)(=O)c2ccc3c(c2)oc(=O)n3C)C(C)C)cc1 (centres undefined) returned FBW7 act 0, TEAD-YAP block 5, GPR151 activ 3 and MITF primary 7.
`CCOc1cc(N2CCOCC2)c(OCC)cc1NC(=O)c1cccc([N+](=O)[O-])c1C` gave FBW7 act 0, TEAD-YAP block 4, GPR151 activ 3 and MITF primary -1.
Screening CCc1ccc(C(=O)On2c(-c3ccc(C(C)(C)C)cc3)nc3ccccc3c2=O)cc1 returned FBW7 act -1, TEAD-YAP block 39*, GPR151 activ -1 and MITF primary -6.
O=C1CSc2ccc(C(=O)NC3CCCC3)cc2N1 was read as FBW7 act 0, TEAD-YAP block 0, GPR151 activ 3 and MITF primary 1.
Screening COc1ccc(/C(C#N)=C/c2ccc3c(c2)OCO3)cc1OC returned FBW7 act 1, TEAD-YAP block 37*, GPR151 activ -3 and MITF primary 18.
Cc1[nH]c2ccc(-c3nnc(SCC(=O)Nc4cccc([N+](=O)[O-])c4)n3-c3ccccc3)cc2c1C was read as FBW7 act 2.4*, TEAD-YAP block 2, GPR151 activ 1 and MITF primary 17.
For Cc1cc(C)c(C#N)c(SC2CC(=O)N(c3ccccc3)C2=O)n1 (centres undefined) the results were FBW7 act 1, TEAD-YAP block 38*, GPR151 activ 0 and MITF primary 3.
COc1cccc(-c2ccc(=O)n(CC(=O)Nc3ccc(C(=O)N4CCCC4)cc3)n2)c1 was read as FBW7 act 0, TEAD-YAP block -10, GPR151 activ 1 and MITF primary 0.
Screening O=C(N1CCCC1)N1CCc2nc(N3CCCC3)[nH]c(=O)c2C1 returned FBW7 act 0, TEAD-YAP block 8, GPR151 activ 0 and MITF primary 9.
Screening CN(C)CCCNC(=O)COc1ccc(Br)cc1 returned FBW7 act 0, TEAD-YAP block 13, GPR151 activ 0 and MITF primary 9.
Screening CCOc1ccccc1NC(=O)C(=O)N/N=C/c1cccc(OC)c1O returned FBW7 act -2, TEAD-YAP block 79*, GPR151 activ 2 and MITF primary 23.
`OCC1CCCN1Cc1cccc(Cl)c1Cl` (centres undefined) gave FBW7 act 0, TEAD-YAP block 2, GPR151 activ 0 and MITF primary -3.
`CC(C)n1cnc2c(NC3CCN(Cc4ccccc4)CC3)nc(Nc3ccncc3)nc21` gave FBW7 act 0, TEAD-YAP block 69*, GPR151 activ -1 and MITF primary -10.
Screening CCCNc1ncnc2c1nc(NCCCN1CCCC1=O)n2C(C)C returned FBW7 act 0, TEAD-YAP block -19, GPR151 activ -2 and MITF primary 9.
Oc1c(CN2CCCCC2)ccc2cccnc12 was read as FBW7 act 0, TEAD-YAP block 46*, GPR151 activ -2 and MITF primary 105*.
Screening N[C@@H](Cc1ccccc1)c1nc2ccc(-c3cn[nH]c3)cc2c(=O)[nH]1 returned FBW7 act -1, TEAD-YAP block 75*, GPR151 activ 4 and MITF primary 14.
`OCCNc1nc(N2CCCC2CO)nc2c1ncn2-c1ccccc1` (centres undefined) gave FBW7 act 0, TEAD-YAP block 55*, GPR151 activ -1 and MITF primary 3.
Screening COc1ccc(CN2CCc3nnc(C(NC(=O)c4ccccn4)C(C)C)n3CC2)cc1 (centres undefined) returned FBW7 act 1, TEAD-YAP block 3, GPR151 activ 0 and MITF primary 14.
For Cc1nc2sccn2c1-c1csc(Nc2ccc(N)cc2)n1 the results were FBW7 act 0, TEAD-YAP block 0, GPR151 activ -1 and MITF primary 18.
For COc1cc(/C=N/NC(=O)c2cncc(Br)c2)cc(Br)c1O the results were FBW7 act 0, TEAD-YAP block -4, GPR151 activ -1 and MITF primary 7.
For Fc1ccc(CNc2ncnc3ccccc23)cc1 the results were FBW7 act 0, TEAD-YAP block 55*, GPR151 activ 1 and MITF primary -4.
Screening Cc1ccoc1C(=O)NCC1Cc2cccc(-c3ccncc3)c2O1 (centres undefined) returned FBW7 act 0, TEAD-YAP block -5, GPR151 activ 0 and MITF primary -7.
Cc1nnc(N/N=C/c2cc(Br)ccc2O)[nH]c1=O was read as FBW7 act -1, TEAD-YAP block 90*, GPR151 activ 1 and MITF primary 114*.
`Cc1cc(C(=O)Nc2cnn(Cc3ccc(Cl)cc3)c2)cs1` gave FBW7 act 0, TEAD-YAP block 16, GPR151 activ 0 and MITF primary -3.
For Cc1ccc(/C(O)=C2\C(=O)C(=O)N(c3ccccn3)C2c2ccc(C(C)(C)C)cc2)cc1 (centres undefined) the results were FBW7 act 0, TEAD-YAP block 44*, GPR151 activ -1 and MITF primary -9.
Screening COc1cc(OC)c(C(=O)NCc2nc(-c3cccc(C)c3)no2)cc1OC returned FBW7 act 0, TEAD-YAP block 8, GPR151 activ -1 and MITF primary 7.
COc1cc(CNCCO)cc(Br)c1OCc1ccccc1 was read as FBW7 act 1, TEAD-YAP block 0, GPR151 activ -1 and MITF primary 16.
Oc1c(C(Nc2ccccn2)c2ccc(Br)cc2)ccc2cccnc12 (centres undefined) was read as FBW7 act 0, TEAD-YAP block 84*, GPR151 activ 1 and MITF primary 14.

Bioassay records (PubChem)
